Compounds with a hit are over-represented: about 3% of the library has one in this group of screens.
Mtb FBA inh – inhibitors of M. tuberculosis fructose-bisphosphate aldolase | purified M. tuberculosis FBA, fluorescence read-out | inhibition, % at 1 µM | 360,000 compounds, 2.3% hits; in the data active = inhibition above about 27%;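 note: 0% = vehicle and 100% = reference inhibitor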
Target sequence (P9WQA3 whole entry, looked up): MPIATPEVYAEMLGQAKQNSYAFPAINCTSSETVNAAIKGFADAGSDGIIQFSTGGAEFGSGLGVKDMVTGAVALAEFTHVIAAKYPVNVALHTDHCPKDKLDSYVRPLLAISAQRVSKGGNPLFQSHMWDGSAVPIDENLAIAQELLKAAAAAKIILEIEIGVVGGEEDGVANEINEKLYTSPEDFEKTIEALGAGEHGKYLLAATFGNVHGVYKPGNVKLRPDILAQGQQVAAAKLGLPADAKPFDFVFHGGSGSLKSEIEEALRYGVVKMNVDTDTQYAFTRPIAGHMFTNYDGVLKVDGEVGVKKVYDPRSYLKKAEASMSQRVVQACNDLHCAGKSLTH
FadD28 binding – M. tuberculosis FadD28 bisubstrate binding inhibition | AID 588549 | 360,000 compounds, 0.22% hits | inhibition, % at 12.5 µM | FadD28 bisubstrate probe binding, fluorescence polarization; in the data active = inhibition above about 8.5%, passing the limit was not always enough
GDH-TPI inh – inhibits GDH-TPI coupling enzymes, artifact for Mtb FBA screen. GDH-TPI coupled enzyme counterscreen, NADH absorbance. inhibition, % at 4.8 µM. 360,000 compounds, 1.2% hits. AID 588335; in the data active = inhibition above about 30%;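 note: 0% = DMSO wells and 100% = wells lacking the enzyme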
Mtb BioA inh – BioA (M. tuberculosis) enzyme inhibition; purified M. tuberculosis BioA enzyme, plate reader; inhibition, % at 9.99 µM; 360,000 compounds, 0.096% hits; AID 602481; in the data active = inhibition above about 40%
Rv3671c protease – inhibits the M. tuberculosis serine protease Rv3671c. AID 2606. P9WHR9. inhibition, % at 5.96 µM. 320,000 compounds, 0.048% hits; in the data active = inhibition above about 38%;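 note: extracellular domain of Rv3671c used as enzyme; 0% = enzyme with DMSO and 100% = no enzyme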
Starred values were filed as active, the others as inactive.

Screening CNc1nnc(-c2ccc(OC)cc2)s1 returned Mtb FBA inh 2.8, FadD28 binding 1.6, GDH-TPI inh 1.3 and Rv3671c protease 0.9.
COc1ccc(NC(=O)N(C)C[C@@H]2OCc3ccccc3-c3c(n(C)c4ccccc34)C(=O)N([C@@H](C)CO)C[C@H]2C)cc1 was read as Mtb BioA inh 1.6.
`C[C@H](CO)N1C[C@H](C)[C@H](CN(C)Cc2ccc(Cl)c(Cl)c2)Oc2ccc(NC(=O)CCN3CCOCC3)cc2C1=O` gave Mtb BioA inh -0.6.
Cc1cc(/C=C(/C#N)C(=O)O)c(C)n1-c1cccc2ccccc12 was read as Mtb FBA inh 5.7, FadD28 binding -27.3, GDH-TPI inh 41.4*, Mtb BioA inh 1.9 and Rv3671c protease -0.3.
CC1(C)CC(=O)c2sc(NS(C)(=O)=O)nc2C1 was read as Mtb FBA inh 0.1, FadD28 binding -0.7, GDH-TPI inh 35.0*, Mtb BioA inh -1.7 and Rv3671c protease 0.7.
`COc1ccc2cc(/C(C)=N/NC(=O)c3cc(C)oc3C)ccc2c1` gave Mtb FBA inh 198.5*, FadD28 binding -1.1, GDH-TPI inh 8.8 and Mtb BioA inh -0.3.
For Cc1cc(N2CCOCC2)nc2ccc(NC(=S)NCCC(C)C)cc12 the results were Mtb FBA inh 28.2*, FadD28 binding 0.1, GDH-TPI inh -0.9, Mtb BioA inh -1.9 and Rv3671c protease 10.3.
`CCOC(=O)c1cc2ccc(OC)cc2oc1=O` gave Mtb FBA inh active, FadD28 binding -1.7, GDH-TPI inh 42.5*, Mtb BioA inh -0.7 and Rv3671c protease 0.1.
Screening COc1ccc(-c2nnc(-c3cc4c(ccc5ccccc54)oc3=O)o2)cc1 returned Mtb FBA inh 1.5, FadD28 binding -0.7, GDH-TPI inh -7.1, Mtb BioA inh -3.1 and Rv3671c protease -1.5.
CC(C)NC(=O)Nc1ccc2c(c1)C(=O)N([C@@H](C)CO)C[C@@H](C)[C@@H](CN(C)Cc1ccc(C(=O)O)cc1)O2 was read as Mtb BioA inh -2.2.
For COc1ccc(NC(=O)Nc2ccc3c(c2)C(=O)N([C@@H](C)CO)C[C@H](C)[C@@H](CN(C)S(=O)(=O)c2ccc(OC)cc2)OCCCC[C@H](C)O3)cc1 the results were Mtb BioA inh 0.0.
`Cc1noc(C)c1C(=O)Nc1nc2ccc(S(C)(=O)=O)cc2s1` gave Mtb FBA inh 0.6, FadD28 binding -2.4, GDH-TPI inh 53.6*, Mtb BioA inh -1.8 and Rv3671c protease 6.6.
`Cc1cc(=O)oc2c3c(cc(OCC(=O)N[C@@H](Cc4ccccc4)C(=O)O)c12)OC(C)(C)CC3` gave Mtb FBA inh active, FadD28 binding 0.1, GDH-TPI inh 22.2, Mtb BioA inh -0.7 and Rv3671c protease 3.8.
Screening CCc1cc(=O)oc2c(C)c(OC(C)C(=O)N3CC[C@@]4(O)CCCC[C@H]4C3)ccc12 (stereo partly specified) returned Mtb FBA inh 8.4, FadD28 binding -3.2, GDH-TPI inh 14.7, Mtb BioA inh -1.3 and Rv3671c protease -4.5.
CC(C)NC(=O)N(C)C[C@H]1OCCCC[C@H](C)Oc2ccc(NC(=O)CCCN(C)C)cc2C(=O)N([C@H](C)CO)C[C@@H]1C was read as Mtb BioA inh 0.9.
Screening CO[C@H]1CC[C@H]2CCN(C)C(=O)[C@@H](C)CN(C)C(=O)c3cc(C#N)ccc3OC[C@H]1O2 returned Mtb BioA inh -1.5.
For CO[C@@H]1CN(C)C(=O)c2ccc(NC(=O)C3CCC3)cc2OC[C@@H](C)N(Cc2cccnc2)C[C@H]1C the results were Mtb BioA inh 2.2.
`COC(=O)c1cccc(-c2ccc(/C=N/N3C(=O)C4C5C=CC(C6CC56)C4C3=O)o2)c1` (stereo unspecified) gave Mtb FBA inh -0.1, FadD28 binding 2.2, GDH-TPI inh 7.6 and Rv3671c protease -5.1.
Screening COc1cc(/C=N/n2nnnc2N)ccc1OC(C)=O returned Mtb FBA inh 3.5, FadD28 binding -0.2, GDH-TPI inh 8.6 and Mtb BioA inh 0.3.
CC(=O)N1CCCCN2[C@H](C1)[C@H](c1ccc(-c3ccncc3)cc1)[C@@H]2CO was read as Mtb BioA inh 1.9.
For O=C(/C=C/c1cccs1)Nc1cccc(NC(=O)/C=C/c2cccs2)n1 the results were Mtb FBA inh 0.0, FadD28 binding -3.0, GDH-TPI inh 57.0*, Mtb BioA inh 0.7 and Rv3671c protease -264.6.
Screening COc1ccc(-c2cc(C(F)(F)F)nc(SCC(=O)NCc3cnn(C)c3C)n2)cc1OC returned Mtb FBA inh 4.0, FadD28 binding -3.9, GDH-TPI inh 25.9, Mtb BioA inh -1.4 and Rv3671c protease -2.3.
`CCOc1ccc(NS(=O)(=O)c2ccc(Cl)c(N=Nc3c(O)[nH]c(=S)[nH]c3=O)c2)cc1Br` gave Mtb FBA inh -7.4, FadD28 binding 14.7*, GDH-TPI inh 19.5 and Mtb BioA inh 1.5.
Screening COc1cccc(CN2CCCCN3[C@H](CO)[C@@H](c4ccc(C#Cc5cccnc5)cc4)[C@H]3C2)c1 returned Mtb BioA inh 11.4.
For Cc1cccc(NC(=O)CN2C(=O)N/C(=C/c3cc(C)n(-c4cccnc4)c3C)C2=O)c1 the results were Mtb FBA inh 1.5, FadD28 binding 27.7*, GDH-TPI inh 3.9 and Rv3671c protease -9.4.
`O=C(C[C@@H]1C[C@@H]2c3cc(NC(=O)c4cccnc4)ccc3O[C@@H]2[C@H](CO)O1)NCc1ccccn1` gave Mtb BioA inh 33.5.
`COc1ccc(NCC(=O)N/N=C/C=C\c2ccccc2)cc1` gave Mtb FBA inh -1.3, FadD28 binding -2.3, GDH-TPI inh 31.3*, Mtb BioA inh -0.8 and Rv3671c protease -8.3.
Screening Cn1nc(C(=O)Nc2nc3ccc(S(C)(=O)=O)cc3s2)ccc1=O returned Mtb FBA inh -5.8, FadD28 binding -3.5, GDH-TPI inh 60.6*, Mtb BioA inh -0.1 and Rv3671c protease -4.1.
COc1ccccc1-c1cc(C(=O)N2CCCc3ccccc32)no1 was read as Mtb FBA inh 1.5, FadD28 binding -1.5, GDH-TPI inh 3.3 and Rv3671c protease -13.6.
For Nc1ccn(CC(=O)NCCNc2ccc([N+](=O)[O-])cn2)c(=O)n1 the results were Mtb FBA inh 2.8, FadD28 binding 0.5, GDH-TPI inh 32.8*, Mtb BioA inh -1.4 and Rv3671c protease -4.9.
CCOc1cccc2cc(C(=O)NCc3cccnc3)c(=O)oc12 was read as Mtb FBA inh 0.8, FadD28 binding 0.4, GDH-TPI inh 2.1, Mtb BioA inh -0.9 and Rv3671c protease 2.4.
CC(C)NC(=O)N1C[C@H]2[C@@H](c3ccccc31)[C@H](CO)N2C(=O)Nc1cccc(F)c1 was read as Mtb BioA inh -1.1.
`Nc1ccc(-c2cn3cccnc3n2)cc1` gave Mtb FBA inh 7.5, FadD28 binding 0.4, GDH-TPI inh 37.8* and Mtb BioA inh -1.9.
C/C(=N\NC(=O)c1ccccc1O)c1c(O)n(C2CCCCC2)c(=O)[nH]c1=O was read as Mtb FBA inh 2.1, FadD28 binding 11.6*, GDH-TPI inh 45.7*, Mtb BioA inh 2.3 and Rv3671c protease 4.4.

Assay outcomes deposited in PubChem by several laboratories.
